Bioassay records as filed in PubChem.
PAX8 reporter: lowers PAX8-driven luciferase in RMG-I cells; RMG-I TPO-luciferase reporter, SteadyGlo, 24 h; inhibition, % at 12.6 µM; 360,000 tested, 1.2% active; AID 652154;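 active = mean replicate inhibition at least 60% with every replicate also reaching 60%; inconclusive = only one of the two criteria is met; inactive = mean below 60% and not all replicates reaching 60%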;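 note: luciferase light reporting Pax8 driven TPO promoter activity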
LMP1 NFkB inh: Epstein-Barr LMP1 NF-kappaB reporter inhibition | LMP1-induced NF-kappaB luciferase reporter cells, luminescence | inhibition, % at 12.5 µM | 350,000 tested, 0.69% active | AID 504558; in the data active = inhibition above about 41%; inconclusive = no clear call, values can overlap the other calls
TWEAK-Fn14 inh: blocks TWEAK-Fn14 interaction in a reporter cell assay | TWEAK-stimulated Fn14 reporter cells, luciferase luminescence, 8 h | inhibition, % at 10 µM | 360,000 tested, 2% active; in the data active = inhibition above about 50%
EWS-Fli block: blocks EWS/Fli oncoprotein-driven transcription; A673 NR0B1-luciferase reporter, viability-normalised; inhibition, % at 12.6 µM; 350,000 tested, 0.67% active; AID 651661;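 active = mean inhibition of at least 50% after viability correction, with every replicate also passing that limit; inconclusive = mean reaches 50% but only one of two replicates passes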;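 note: firefly luciferase signal divided by Alamar Blue viability fluorescence both relative to DMSO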
TROY NFkB inh: inhibitors of TROY-dependent NF-kB signaling. Q293 LMP1-TROYcd NF-kB luciferase reporter, 4 h. inhibition, % at 10 µM. 360,000 tested, 0.98% active;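 active = compounds whose plate-normalised and pattern-corrected inhibition of the luciferase reporter signal at the single screening dose is 50% or more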
LGR2 antag: blocks bursicon-induced cAMP signaling via Drosophila LGR2. HEK293 LGR2, CRE-luciferase, bursicon-stimulated, 4 h. inhibition, % at 9.99 µM. 380,000 tested, 0.35% active;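 active = drop in luminescence signal, shown as inhibition above about 50% in the replicate tests, limit read from the data, passing the limit was not always enough; inconclusive = probably only some replicates passing the limit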;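 note: agonist challenge used bursicon conditioned medium at about half maximal strength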
A number is an active result; n = inactive; u = inconclusive; x = no result shown; ! = not confirmed by another sample. Most compounds without a hit are left out; they make up all but 3.1% or so of the library.

SMILES	PAX8 reporter	LMP1 NFkB inh	TWEAK-Fn14 inh	EWS-Fli block	TROY NFkB inh	LGR2 antag
COc1ccc(/C=C2/SC(=S)N(CCCC(=O)Nc3ccc(O)cc3)C2=O)cc1	n	n	n	n	n	n
CO[C@@H]1CN(C)C(=O)c2ccc(NS(=O)(=O)c3ccccc3Cl)cc2OC[C@H](C)NC[C@H]1C	x	x	x	n	x	n
CC(=O)C(C(C)=O)c1c(Cl)c(O)c(O)c2c(C(=O)c3ccccc3)coc12	x	n	76	x	n	u
O=C1C=C(c2ccc3ncccc3c2)C[C@@H](c2ccc3c(c2)OCO3)C1	n	n	n	63	n	n
Cc1ccccc1NC(=O)c1cc(C(=O)c2cc(Cl)ccc2O)cn(-c2ccccc2C)c1=O	n	n	87	n	n	n
O=C(C(=Cc1ccc(F)cc1)C(=O)c1ccccc1)c1ccccc1	n	x	78	n	n	n
COc1cccc(C=NNC(=O)c2ccncc2)c1O	n	n	n	n	n	n
C=C(CC)C(=O)c1ccc(OCC(=O)O)c(Cl)c1Cl	81	n	n	n	n	n
Cc1ccc(S(=O)(=O)N(C)C[C@@H]2Oc3ncc(-c4ccc(F)cc4)cc3C(=O)N([C@H](C)CO)C[C@@H]2C)cc1	x	x	x	n	x	n
O=C(C[C@H]1C[C@@H]2c3cc(NC(=O)C4CCOCC4)ccc3O[C@@H]2[C@H](CO)O1)NCc1ccc(Oc2ccccc2)cc1	n	x	x	n	x	n
C[C@@H]1CCCCO[C@H](CN(C)Cc2ccc(C(=O)O)cc2)[C@H](C)CN([C@H](C)CO)C(=O)c2cc(NC(=O)Nc3ccc(C(F)(F)F)cc3)ccc2O1	n	x	x	n	x	n
COCC(=O)Nc1ccc2c(c1)C(=O)N(C)C[C@H](OC)[C@H](C)CN(CC1CC1)[C@@H](C)CO2	n	x	x	n	x	n
O=[N+]([O-])c1ccccc1C=NNC(=S)NN=Cc1ccccc1[N+](=O)[O-]	n	n	n	n	n	n
CCN(c1ccccc1)S(=O)(=O)c1cc(C(=O)Nc2cccc(Cl)c2)ccc1F	n	n	68	n	n	n
COCC(=O)N(C)C[C@@H]1Oc2cc(C#CCC(C)C)ccc2S(=O)(=O)N([C@H](C)CO)C[C@@H]1C	x	x	x	n	x	n
COCC(=O)N1C[C@@H](C)[C@@H](OC)CN(C)C(=O)c2cc(NC(=O)c3cnccn3)ccc2OC[C@H]1C	n	x	x	n	x	n
CCOC(=O)C1CCN(C(=O)/C=C/c2ccc(OC)cc2)CC1	n	n	n	x	n	x
NC(=NCCCCCCN=C(N)/N=C(\N)Nc1ccc(Cl)cc1)/N=C(\N)Nc1ccc(Cl)cc1	98!	n	n	n	n	n
CN(C)C(=O)COc1ccc2ccc(=O)oc2c1	n	n	n	x	n	x
COc1cnn(-c2ccc(Br)cc2)c(=O)c1SCc1ccccc1	n	n	n	n	n	n
CO[C@@H]1CN(C)C(=O)c2ccc(NC(=O)c3ccccc3)cc2OC[C@@H](C)N(C(=O)C2CC2)C[C@H]1C	x	x	x	n	x	n
O=C(/C=C/c1ccccc1)c1ccc(NC2=NCCCS2)cc1	n	n	n	n	n	n
COc1cccc(/C=N/NC(=O)c2ccc3nc[nH]c3c2)c1O	n	n	n	n	n	n
Cc1cccc(C)c1OCC(=O)Nn1c(C)nc2ccccc2c1=O	x	n	78	x	x	x
C[C@@H](NC(=O)c1nc[nH]c1C(=O)N[C@@H](Cc1ccccc1)C(=O)OC(C)(C)C)c1ccccc1	95	n	n	n	n	n
SMILES	PAX8 reporter	LMP1 NFkB inh	TWEAK-Fn14 inh	EWS-Fli block	TROY NFkB inh	LGR2 antag
CCCSc1nnc(Sc2nnnn2-c2ccccc2)s1	x	n	82	x	n	x
COc1cc2cnc(CCO[C@H]3CCCCO3)cc2cc1OC	n	n	n	n	52	n
COCC#Cc1ccc2c(c1)O[C@H](CN(C)Cc1ccc(F)cc1)[C@H](C)CN([C@H](C)CO)S2(=O)=O	x	x	x	n	x	n
Nc1c2c(nc3sc4c(c13)CCCC4)-c1ccccc1CC2	n	n	n	n	56.4	n
O=C(Nc1ccccc1Cc1ccccc1)c1ccccc1NS(=O)(=O)c1ccc(Cl)s1	71	n	58	x	68	u
O=C(O)C[C@H]1C=C[C@@H](NC(=O)CCN2CCCCC2)[C@@H](CO)O1	n	x	x	x	x	n
CO[C@@H]1CC[C@@H]2CCOc3ccc(C#N)cc3C(=O)N(C)C[C@@H](OC)[C@H](C)C(=O)N(C)C[C@@H]1O2	n	x	x	n	x	n
COc1ccc(C(=O)/C=C2/C(=O)Nc3ccccc32)c(OC)c1	n	n	n	59	n	u
N#Cc1nc(Cl)c(Cl)c(NN)c1Cl	n	n	n	n	62	n
Cc1ccc(S(=O)(=O)N2CCN(C(=O)c3cc(C4CC4)nn3-c3ccccc3)CC2)cc1	n	n	n	n	n	n
COc1ccc(C(=O)CC(Nc2ccc([N+](=O)[O-])cc2)c2ccc(Cl)cc2)cc1 (stereo not drawn)	x	n	53	x	n	n
COc1ccc(/C=C/C(=O)Nc2ccccc2C(=O)O)cc1	n	n	87	n	54	59
CN1C(=O)c2cc(NC(=O)C3CCCCC3)ccc2OC[C@H]2O[C@@H](CC(=O)NCc3ccccc3F)CC[C@@H]21	n	x	x	n	x	n
CCOC(=O)/C(=C/c1ccc(OC(F)F)cc1)C1=Nn2c(nnc2-c2ccc(Cl)cc2)SC1	n	n	107	n	91	x
CCN(CC)C(=S)Oc1c(Cl)cccc1Cl	n	n	n	n	n	n
C[C@H]1CN([C@@H](C)CO)C(=O)c2cccc(N(C)C)c2O[C@H]1CN(C)C(=O)Nc1ccccc1	n	x	x	n	x	n
O=C(C[C@@H]1C[C@@H]2c3cc(NC(=O)Nc4ccccc4F)ccc3O[C@@H]2[C@H](CO)O1)NCc1ccncc1	n	x	x	n	x	n
CNC(=O)C[C@@H]1CC[C@H]2[C@@H](COc3ccc(NC(=O)Nc4ccc(F)cc4)cc3C(=O)N2C)O1	n	x	x	n	x	n
CCC(=O)N1CCC2(CC1)CN[C@@H](CO)c1c2c2ccc(OC)cc2n1C	n	x	x	n	x	n
